Drawing on the supplement of paper PMC3898565, this text covers cell viability for 15 molecules.

“And” between values parts separate entries of the source, which are not always exact repeats. Equal entries are not always repeated. Structures can show the parent of a compound that is named as a salt. ± gives the uncertainty stated by the source.
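Note: viable cell number estimated from Alamar Blue fluorescence read at 560/90, part of a single-dose primary screen of an FDA-approved drug library.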

In the assay the test system is U87. Nature of the assay: cell viability relative to vehicle control; higher = less growth inhibition (less active). Conditions: 10 µM; 72 h.
For the molecule `C[C@H]1O[C@H](O[C@H]2[C@H](O)[C@@H](O)[C@@H](O[C@H]3[C@H](O)[C@@H](O)C(O)O[C@@H]3CO)O[C@@H]2CO)[C@H](O)[C@@H](O)[C@@H]1N[C@H]1C=C(CO)[C@@H](O)[C@H](O)[C@H]1O` (stereo not given in full), the cell viability (commonly a read-out of living cells in per cent, often relative to untreated cells) is 102.6 ± 0.92%.
`Nc1nc(Cl)nc2c1ncn2[C@H]1C[C@H](O)[C@@H](CO)O1`: the cell viability was 35.4 ± 1.4%.
With `CN1CCN2c3ncccc3Cc3ccccc3C2C1` (stereo not given) the figure was 108 ± 2.1%.
With `CNCCCC12CCC(c3ccccc31)c1ccccc12` [Maprotilline HCl] the figure was 102 ± 1.5%; with `Oc1ccc(/C=C/c2cc(O)cc(O)c2)cc1` [resveratrol], 100.5 ± 0.97%.
With `O=C(O)COCCN1CCN([C@H](c2ccccc2)c2ccc(Cl)cc2)CC1` the figure was 101.2 ± 0.57%.
Regarding `C[C@H](N[C@@H](CCc1ccccc1)C(=O)O)C(=O)N1CCC[C@H]1C(=O)O`, the cell viability turned out to be 98.3 ± 1.7%.
Take `NC1CCN(c2cccc(Cl)n2)CC1`: the cell viability was determined as 97.7 ± 4%.
To `O=C(CCNNC(=O)c1ccncc1)NCc1ccccc1` belongs 107.8 ± 0.97%; to `CN(C)[C@@H]1C(O)=C(C(=O)NCN2CCCC2)C(=O)[C@@]2(O)C(O)=C3C(=O)c4c(O)cccc4[C@@](C)(O)[C@H]3C[C@@H]12`, 107 ± 2.1%.
As for `Cc1cccc(C)c1NC(=O)C(C)N` (stereo not given), the cell viability was determined as 104 ± 2.3%.
To `O=C1CC2(CCCC2)CC(=O)N1CCNCC1COc2ccccc2O1` (stereo not given) belongs 110.4 ± 0.75%.
On to `CCOC(=O)C1(CCCCCCOc2ccc(Cl)cc2)CO1` (stereo not given), for which the cell viability came to 106 ± 1.7%.
To `COc1ccc2[nH]c([S+]([O-])Cc3ncc(C)c(OC)c3C)nc2c1` (stereo not given) belongs 105% and 106%.
In the case of `COC(=O)C1=C(C)NC(C)=C(C(=O)OCC(C)C)C1c1ccccc1[N+](=O)[O-]` (stereo not given) [Nisoldipine], the cell viability amounted to 48.4 ± 5%.
